# Tested on: Vero E6 infected with SARS-CoV-2
# Test: morphology score (similarity to uninfected cells); higher = more like uninfected cells
# Conditions: 24 h
row,Compound,morphology score
1,O=C(O)CCNc1cc(N2CCc3ccccc3CC2)nc(-c2ccccn2)n1 (10 µM),0.19
2,CC(=O)OCC(=O)[C@@]1(O)CC[C@H]2[C@@H]3CCC4=CC(=O)CC[C@]4(C)[C@@]3(F)[C@@H](O)C[C@@]21C (10 µM),0.0369
3,Cc1cc(C(=O)O)sc1C(N)C(=O)O (stereo not given) (10 µM),-0.0491
4,CN1CCN(C(=O)O[C@H]2c3nccnc3C(=O)N2c2ccc(Cl)cn2)CC1 (10 µM),-0.0495
5,OCc1ccc(O[C@@H]2O[C@H](CO)[C@@H](O)[C@H](O)[C@H]2O)cc1 [gastrodin] (10 µM),0.19
6,CCOC(=O)c1ccc(NC2CCCCC2)c(N)c1 [ferrostatin-1] (10 µM),0.117
7,CN[C@H](CC(C)C)C(=O)N[C@H]1C(=O)N[C@@H](CC(N)=O)C(=O)N[C@H]2C(=O)N[C@H]3C(=O)N[C@H](C(=O)N[C@H](C(=O)O)c4cc(O)cc(O)c4-c4cc3ccc4O)[C@H](O[C@H]3C[C@](C)(N)[C@@H](O)[C@H](C)O3)c3ccc(c(Cl)c3)Oc3cc2cc(c3O[C@@H]2O[C@H](CO)[C@@H](O)[C@H](O)[C@H]2O[C@H]2C[C@](C)(NCc3ccc(-c4ccc(Cl)cc4)cc3)[C@@H](O)[C@H](C)O2)Oc2ccc(cc2Cl)[C@H]1O [oritavancin] (10 µM),0.0399
8,O=C(Nc1cccc(C(F)(F)F)c1)Nc1ccc(Br)cc1-c1nnn[nH]1 (10 µM),-0.0612
9,Cc1nc(N)sc1-c1ccnc(Nc2ccc(N3CCOCC3)cc2)n1 (0.833333 µM),0.443
10,CC[C@@]1([C@H]2O[C@H]([C@H]3O[C@@](O)(CO)[C@H](C)C[C@@H]3C)C[C@H]2C)CC[C@H]([C@@]2(C)CC[C@]3(C[C@H](O)[C@@H](C)[C@@H]([C@H](C)[C@H](OC)[C@@H](C)C(=O)O)O3)O2)O1 (10 µM),0.556
11,CCCCCCCCCCCCCCCCCC(=O)OCC(O)CO (stereo not given) [monostearin] (10 µM),-0.0152
12,CCCCCCCCCCCCCCCCO [1-hexadecanol] (10 µM),-0.278
13,CN1CCC[C@@H]1CCSc1ccc(O)cc1 (10 µM),-0.0396
14,N=C(N)SCCc1ccc(OCc2ccc([N+](=O)[O-])cc2)cc1 (10 µM),0.268
15,NCCCC(O)(P(=O)(O)O)P(=O)(O)O [alendronate] (10 µM),0.102
16,COc1cc2nc(N3CCN(C(=O)COc4c(OC)cccc4C(C)C)CC3)nc(N)c2cc1OC (10 µM),-0.065
17,O=C(NCC(=O)N1CCCCC1)Nc1ccc2nnsc2c1 (10 µM),-0.144
18,Nc1nc(N)c(N=O)c(OCC2CCCCC2)n1 (10 µM),0.621
19,O=C(O)[C@H](O)c1ccccc1 [mandelic-acid] (10 µM),-0.0448
20,O=C(/C=C/N1C[C@H]2C[C@@H]1CN2c1ccccn1)c1ccccc1O (10 µM),-0.0425

row,Compound,morphology score
1,C=CC[N+]1([C@H]2C[C@H]3[C@@H]4CC[C@H]5C[C@H](O)[C@@H](N6CCOCC6)C[C@]5(C)[C@H]4CC[C@]3(C)[C@H]2OC(C)=O)CCCC1 (10 µM),0.061
2,C/C(O)=C(\C#N)C(=O)Nc1ccc(C(F)(F)F)cc1 [teriflunomide] (10 µM),0.0341
3,COCC1=C(C(=O)O)N2C(=O)[C@@H](NC(=O)/C(=N\OC)c3csc(N)n3)[C@H]2SC1 [cefpodoxime] (10 µM),0.105
4,CC(=O)N(C)c1cc(-c2ccnc3c(C(=O)c4cccs4)cnn23)ccc1F [lorediplon] (10 µM),-0.126
5,CC12CCC(C(=O)N(CCCCN3CCN(c4ccccn4)CC3)C1=O)C2(C)C (stereo not given) [piricapiron] (10 µM),0.11
6,CC(C)(N)C(=O)N[C@H](COCc1ccccc1)C(=O)N1CCC2(CC1)CN(S(C)(=O)=O)c1ccccc12 [ibutamoren] (10 µM),-0.0834
7,COc1cccc(-c2ccc([C@@H](Oc3cc(-c4ccc(C[C@H](N)C(=O)O)cc4)nc(N)n3)C(F)(F)F)cc2)c1 (10 µM),0.0975
8,N=C(N)c1ccc(/N=N/Nc2ccc(C(=N)N)cc2)cc1 [diminazene-aceturate] (10 µM),0.318
9,C=CCN1CC[C@]23c4c5ccc(O)c4O[C@H]2[C@@H](OCCOCCOCCOCCOCCOCCOCCOC)CC[C@@]3(O)[C@H]1C5 [naloxegol] (10 µM),0.25
10,NCc1ccc(S(N)(=O)=O)cc1 [mafenide] (10 µM),0.136
11,COc1cc(Cc2cnc(N)nc2N)cc(OC)c1OC [trimethoprim] (10 µM),-0.0548
12,CCC(=O)OCN1C(=O)C=CC1=O (10 µM),0.14
13,CCC(NC(C)C)C(O)c1ccc(O)c2[nH]c(=O)ccc12 (stereo not given) [procaterol] (10 µM),0.142
14,CN1C2CCC1CC(OC(=O)C(O)c1ccccc1)C2 (stereo not given) [Homatropine Bromide] (10 µM),0.0164
15,C1CCC(NC2CCCCC2)CC1 [dicyclohexylamine] (10 µM),-0.191
16,CS(=O)(=O)Nc1ccc([N+](=O)[O-])cc1Oc1ccccc1 [nimesulide] (10 µM),0.0266
17,CC(C)C[C@@H](NC(=O)[C@H](C)NC(=O)CNC(=O)[C@@H](NC=O)C(C)C)C(=O)N[C@@H](C)C(=O)N[C@@H](C(=O)N[C@H](C(=O)N[C@@H](C(=O)N[C@@H](Cc1c[nH]c2ccccc12)C(=O)N[C@H](CC(C)C)C(=O)N[C@@H](Cc1c[nH]c2ccccc12)C(=O)N[C@H](CC(C)C)C(=O)N[C@@H](Cc1c[nH]c2ccccc12)C(=O)N[C@H](CC(C)C)C(=O)N[C@@H](Cc1c[nH]c2ccccc12)C(=O)NCCO)C(C)C)C(C)C)C(C)C [gramicidin] (10 µM),-0.258
18,C[C@H](N)Cc1cccc(O)c1 [gepefrine] (10 µM),-0.0218
19,CNC1CC(c2ccc(Cl)c(Cl)c2)c2ccccc21 (stereo not given) [indatraline] (10 µM),-0.112
20,N[C@@H](CSS(=O)(=O)O)C(=O)O [S-sulfo-L-cysteine] (10 µM),0.254
